Screening data deposited in PubChem BioAssay by several laboratories.
GLD-1 RNA inh: GLD-1-TGE RNA interaction inhibition (C. elegans); purified GLD-1 + fluorescein TGE RNA, fluorescence polarization; Q17339; 0.44% of 320,000 active; AID 2280; inhibition, % at 5.96 µM;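 active means percent inhibition above a per-plate cutoff, the plate mean of test compounds plus 3 SD, cut at about 30% in these data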
MCL1-BIM inh: MCL1-BIM-BH3 interaction inhibition (human); inhibition, % at 10.9 µM; AID 2057; GST-MCL1 / FITC-Bim-BH3 fluorescence polarization; 0.68% of 320,000 active;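 active means inhibition above the mean inhibition of all tested compounds plus 3 SD, set per campaign, cut at about 40% in these data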;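 further: higher means more loss of mP so more displacement of Bim peptide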
Target sequence (Q07820 whole entry, looked up): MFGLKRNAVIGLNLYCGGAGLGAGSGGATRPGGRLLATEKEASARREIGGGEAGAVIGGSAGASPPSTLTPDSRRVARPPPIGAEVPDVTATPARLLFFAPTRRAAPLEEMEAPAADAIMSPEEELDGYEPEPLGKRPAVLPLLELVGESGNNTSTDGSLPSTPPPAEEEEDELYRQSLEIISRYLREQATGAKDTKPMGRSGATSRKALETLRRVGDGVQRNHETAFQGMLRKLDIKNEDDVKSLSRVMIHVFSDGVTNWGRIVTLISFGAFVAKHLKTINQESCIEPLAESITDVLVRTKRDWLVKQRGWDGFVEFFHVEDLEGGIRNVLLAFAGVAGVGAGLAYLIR
Bcl-xL primary: inhibitors of human Bcl-xL; Q07817; GST-Bcl-xL / FITC-Bim BH3 peptide fluorescence polarization; inhibition, % at 10.9 µM; 0.7% of 320,000 active; AID 2129;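 active means inhibition above the mean of all tested compounds plus 3 SD, cutoff set per campaign, cut at about 30% in these data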;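 further: inhibitors lower millipolarization by displacing the labeled peptide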
eLon inh: inhibits E. coli Lon protease. purified E. coli Lon protease, fluorescence polarization. inhibition, % at 7.94 µM. 0.42% of 360,000 active. AID 602123; in the data active means inhibition above about 13%, passing the limit was not always enough
EBV gp42 block: EBV gp42 inhibition; Q1HVG2; Fluorescence polarization binding assay, mP read-out; inhibition, % (tested at 21.74 µM); 0.42% of 220,000 active; in the data active means inhibition above about 50%
Target sequence (Q1HVG2 whole entry, looked up): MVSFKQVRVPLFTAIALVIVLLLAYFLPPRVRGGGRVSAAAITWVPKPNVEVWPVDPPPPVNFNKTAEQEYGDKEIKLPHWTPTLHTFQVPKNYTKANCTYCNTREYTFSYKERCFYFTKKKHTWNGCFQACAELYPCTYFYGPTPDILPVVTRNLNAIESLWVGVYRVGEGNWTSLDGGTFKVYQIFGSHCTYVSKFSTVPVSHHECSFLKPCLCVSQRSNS
MEX-5 binding: C. elegans MEX-5 TCR-2 RNA binding activity; activity score (negative = inhibition of binding), % at 10 µM; MEX-5/FITC-TCR2 RNA binding, fluorescence polarization; stronger effect = lower value; 0.38% of 300,000 active; Q9XUB2;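 active means inhibition past about -25% in most replicates, and total fluorescence under double the plate's negative control median, limit read from the data; inconclusive means replicates evenly split on the limit, or fluorescence at least double controls; inactive means too little inhibition in most replicates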
BCLXL inh confirm: Bcl-xL (human) inhibition, MCL1 counter-screen confirmation; shares compounds with MCL1-BIM inh; GST-Bcl-xL / FITC-Bim BH3 peptide FP binding; inhibition, % at 10.9 µM; 54% of 1,700 active; AID 2166;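 active means inhibition above a cutoff equal to the mean inhibition of all tested compounds plus 3 SD, cut at about 30% in these data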
MCL1 BIM confirm: confirmation of human MCL1 and BIM-BH3 interaction inhibitors | GST-MCL1 / FITC-Bim-BH3 fluorescence polarization | shares compounds with MCL1-BIM inh | inhibition, % at 10.9 µM | 61% of 1,700 active;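 active means inhibition above the average of all tested compounds plus 3 SD, cut at about 40% in these data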
GLD-1 TGE cf: confirmation of C. elegans GLD-1 TGE RNA binding inhibitors; shares compounds with GLD-1 RNA inh; GLD-1/FL-TGE RNA fluorescence polarization, biochemical; inhibition, % at 5.96 µM; 10% of 550 active; AID 2459;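 active means average inhibition across triplicates above the hit cutoff set in the primary screen, cut at about 32% in these data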
eLon confirm: confirmation of E. coli Lon protease inhibitors; shares compounds with eLon inh; purified E. coli Lon, fluorescence polarization; inhibition, % at 7.94 µM; 31% of 1,400 active; AID 602230; in the data active means inhibition above about 16%
Numbers stand for hits; - = inactive; ? = inconclusive; . = no result shown; + = active, no number. In the library only some 1.5% were active in any assay of this set; here they are far more common.

SMILES	GLD-1 RNA inh	MCL1-BIM inh	Bcl-xL primary	eLon inh	EBV gp42 block	MEX-5 binding	BCLXL inh confirm	MCL1 BIM confirm	eLon confirm	others
COc1ccc(C2OC34CCCCC3C(C#N)(C#N)C2(C#N)C(=N)O4)cc1 (centres undefined)	101	155	135	34	-	-84	105	135	34
Cc1sc2nc(COC(=O)c3cccc(OC(F)F)c3)[nH]c(=O)c2c1C	-	-	-	-	-	-	.	.	.
O=C(NNC(=O)c1ccccc1F)c1ccc(S(=O)(=O)N2CCCCC2)cc1	-	.	.	-	.	.	.	.	.
O=C(N/N=C/c1ccc(-c2ccc(S(=O)(=O)Nc3ncccn3)cc2)o1)c1cc2ccccc2cc1O	-	64	-	26	-	-	-	57	30
C=CCn1c(=O)[nH]c2nc3cc(N=CN(C)C)c(C)cc3nc2c1=O	181	+	+	158	118	-51	186	+	+
c1cc(CNc2ccc3c(c2)OCO3)ccn1	-	85.4	85.9	26.9	-	-	64.3	80.9	33.9
CCOc1ccc(Nc2nc(Nc3ccc(O)cc3)nc(C)c2[N+](=O)[O-])cc1	-	-	-	-	-	-	.	.	.
Cc1oc(/N=C/c2ccc(O)cc2O)c(C#N)c1C	53.4	64.9	63.8	14.0	-	?	57.3	65.1	-
Cc1cc(Cl)cc2c(N=Nc3ccccc3C(=O)O)c(O)[nH]c12	-	-	-	-	.	-	.	.	.
O=C(O)CCCNc1cc(N2CCN(C(=O)c3ccco3)CC2)c2noc3c2c1C(=O)c1ccccc1-3	99	157	135	26	.	?	193	164	132
CN(C)/C=N/c1cc(=O)[nH]c(=O)n1CC1CC1	-	-	-	-	-	-	.	.	.
C=CCOC(=O)C1=C[C@@H](c2ccc3c(c2)OCO3)C[C@@H](OCc2ccc(CO)cc2)O1	-	-	-	-	-	-	.	.	.
CC(C)C(=O)N1CCCC1(C)C(=O)Nc1ccc2c(c1)OCO2 (centres undefined)	.	.	.	-	.	.	.	.	.
CSc1cccc(NC(=O)CC2Oc3ccccc3NC2=O)c1 (centres undefined)	-	-	-	-	.	-	.	.	.
Cc1c2ccccc2nc2c(F)c(NC(C)C)c(F)c(F)c12	119.2	139.0	122.3	106.9	167.8	-33.5	130.9	150.6	194.3
Fc1ccc(C2=CC(c3ccco3)n3ncnc3N2)cc1 (centres undefined)	96	181	152	79	-	-51	-	-	-
CCCCOc1ccc(C2C3CN(C(=O)OCC)CC=C3C(C#N)=C(N)C2(C#N)C#N)cc1OC (centres undefined)	-	-	-	-	-	-	.	.	.
Cc1ccccc1OCC(=O)Nc1cccc(S(=O)(=O)NC2=NCCC2)c1	-	-	-	-	.	.	.	.	.
Cn1nc([N+](=O)[O-])c(C(C#N)c2ccccn2)c(Cl)c1=O (centres undefined)	-	60.0	47.7	16.7	-	-	-	-	-
COc1cccc(F)c1C(=O)NC(=O)Nc1ccc2nc(C)oc2c1	91	119	119	110	-	-31	54	-	-
CCCCOc1[nH]c2nc(-c3ccco3)n(Cc3ccco3)c(=N)c2c1C#N	107	163	140	51	55	-	90	123	-
Cc1ccc(C(=O)NCCCn2ccnc2)cc1C	-	-	-	-	.	-	.	.	.
CC(C)(CO)[C@@H](O)C(=O)NCCC(=O)O	-	-	-	-	.	.	.	.	.
CCC1OC23CCCCC2C(C#N)(C(=N)O3)C1(C#N)C#N (centres undefined)	57	78	77	28	-	-	-	-	-
CN1C(=O)N(C)c2ccc(C=O)c3cccc1c23	40	73	72	16	-	-	65	94	-	GLD-1 TGE cf=-
SMILES	GLD-1 RNA inh	MCL1-BIM inh	Bcl-xL primary	eLon inh	EBV gp42 block	MEX-5 binding	BCLXL inh confirm	MCL1 BIM confirm	eLon confirm	others
COc1ncnc2c1NC1=C(S2)C(=NCCC(=O)O)CC(C)(C)C1	103	162	144	65	140	-52	171	198	154
O=C(Cc1cccs1)Nc1ccc(F)c(S(=O)(=O)N2CCOCC2)c1	-	-	-	-	.	.	.	.	.
Cc1cc[n+](-c2[nH]c(=O)sc2/C=N/NC([S-])=Nc2ccccc2)cc1	116	164	139	63	59	-	128	128	53
O=C(CSc1ccccn1)Nc1ccc2[nH]c(=O)[nH]c2c1	-	-	-	-	.	.	.	.	.
COc1ccc(CN2C(=NC(=O)c3ccccc3)SC3CS(=O)(=O)CC32)cc1OC (centres undefined)	-	-	-	-	.	-	.	.	.
COc1cccc(-n2nc(C(C)=O)c(C#N)c2-c2ccco2)c1	-	-	-	-	-	-	.	.	.
Nc1nc(N)c(N=Nc2ccccc2)c(=O)[nH]1	.	.	.	-	.	.	.	.	.
O=C(NCc1ccncc1)C(=O)Nc1ccc2c(c1)OCO2	-	-	-	-	-	-	.	.	.
Cc1cc(Nc2ccccc2C(=O)O)nc2nc3ccccc3c(=O)n12	-	-	-	-	-	-	.	.	.
O=C1c2ccccc2C(=O)c2[nH]cnc21	.	.	.	-	-	?	.	.	.
CCc1cc[n+](-c2nc([O-])sc2C=O)cc1	99	136	122	40	87	-50	83	119	-
N#Cc1c(N)sc(=S)c2c1CCCC2	102	160	142	16	-	-	62	92	-
Cn1c(=O)c2cc(NC(=O)Cc3ccccc3F)ccc2n1Cc1ccc(Cl)cc1	.	.	.	-	.	.	.	.	.
N#CC12COC3(CCCCC3C1(C#N)C#N)OC2=N (centres undefined)	74	72	63	46	-	-	-	-	-
O=C1C=C(NNC(=O)c2cccnc2)CC(c2ccco2)C1 (centres undefined)	119.9	53.6	49.0	46.0	-	-	-	-	-
Cn1c(=O)c(N)c2c3c(c(Br)ccc31)C(=O)c1ccccc1-2	+	+	+	+	171	-39	+	+	+
Cc1cc2nc3c(=O)[nH]c(=S)[nH]c3nc2cc1NC(=O)C(F)(F)F	185	+	+	+	.	?	185	197	145
O=C1Nc2cc(C(=O)N3CCOCC3)ccc2S/C1=C/c1ccccc1F	.	.	.	-	.	.	.	.	.
O=C(c1ccc2c(c1)OCO2)N1CCN(S(=O)(=O)c2ccc(Br)cc2Cl)CC1	-	-	-	-	.	.	.	.	.
